Most compounds without a hit are left out; they make up all but 3.8% or so of the library.
KAT2A inh = blocks human GCN5L2 histone acetyltransferase. GCN5L2 HAT assay, ThioGlo1 CoA-SH fluorescence. Potency, µM (highest dose often 58.9 µM), for inactives: top-dose activity change, negative = inhibition, hits mostly inhibitors. 390,000 tested, 0.21% active. AID 504327
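Free CoA generated was detected with ThioGlo1 (50uM) fluorescence at Ex340nm/Em540nm, read immediately and after 20 min at room temperature. Enzyme, 20 nM in HEPES pH 7.5 buffer, saw compounds 15 min before adding 75uM H3(1-25) peptide and 70uM acetyl-CoA.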
Sfp PPTase inh = Sfp phosphopantetheinyl transferase inhibition | Biochemical Sfp PPTase activity, qHTS | Potency, µM, for the others: largest response in the series, negative = inhibition, usual class: inhibitors | 310,000 tested, 3.5% active | AID 1490;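 note: the enzyme is Sfp with the accession as filed and its product quenches rhodamine fluorescence; 0% = enzyme reaction without inhibitor and -100% = no enzyme wells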
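Sfp 15 nM + cpd, 15 min RT; start w/ rhodamine-CoA 5 uM, BHQ-2-YbbR 12.5 uM (final); 50 mM Hepes pH 7.6, 10 mM MgCl2, 0.01% NP-40, 0.01% BSA; read 525/598 nm at 0 and 30 min.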
TrxR1 substrate = is turned over as a substrate by rat TrxR1. 390,000 tested, 0.01% active. O89049. Potency, µM (doses to about 114 µM), without a hit: at the top dose activity change, negative = substrate turnover. purified TrxR1 substrate turnover, NADPH consumption readout; note: nearly all actives have a fitted effect of over 50% in size
Target sequence (O89049 whole entry, looked up): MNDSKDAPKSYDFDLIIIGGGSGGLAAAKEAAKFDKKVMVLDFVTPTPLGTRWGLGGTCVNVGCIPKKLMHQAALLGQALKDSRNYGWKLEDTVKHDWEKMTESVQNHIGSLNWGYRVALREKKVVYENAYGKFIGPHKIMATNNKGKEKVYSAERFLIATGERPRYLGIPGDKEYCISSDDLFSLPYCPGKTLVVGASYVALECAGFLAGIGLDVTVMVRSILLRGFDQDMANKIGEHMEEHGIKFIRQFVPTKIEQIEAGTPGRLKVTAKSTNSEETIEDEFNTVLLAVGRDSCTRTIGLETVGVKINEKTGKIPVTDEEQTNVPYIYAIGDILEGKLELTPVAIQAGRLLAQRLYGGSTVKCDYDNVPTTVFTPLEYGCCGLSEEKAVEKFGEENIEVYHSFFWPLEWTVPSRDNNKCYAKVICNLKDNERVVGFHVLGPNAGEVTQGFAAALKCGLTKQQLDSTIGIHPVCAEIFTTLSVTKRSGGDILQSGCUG
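Rat TrxR1, dispensed at 90 nM, was prereduced with 400 uM NADPH (final) for 5 min at ~22 deg C, then incubated with compound 15 min before 400 uM selenite. A first-read NADPH fluorescence drop versus no-compound background flagged substrates.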
rTrxR1 inhibitor = rat TrxR1 inhibition | O89049 | recombinant rTrxR1, NADPH fluorescence consumption, selenite substrate | Potency, µM (doses to about 114 µM), for the others: at the top dose activity change, negative = inhibition, most hits filed as inhibitors | 390,000 tested, 1% active | AID 588453; note: nearly all actives have a fitted effect of over 65% in size
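Rat TrxR1 (90 nM in the dispensed reagent) was pre-reduced with 400 uM NADPH for 5 min at room temperature, then incubated with compound for 15 min. After 400 uM selenite was added, NADPH fluorescence (Ex 340/Em 450 nm) was followed for 8 min.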
VDR inhibitor = vitamin D3 receptor (human) inhibition; P11473; VDR-SRC2-3 peptide fluorescence polarization, 2 h; Potency, µM, for the others: max response, negative = inhibition, most hits filed as inhibitors; 400,000 tested, 0.93% active
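Reagent solutions, kept cold and dark, are dispensed first; compounds are then pinned in at 23 nl, plates briefly spun, and incubated 2 h at ambient temperature. Inhibition of VDR–SRC2-3 peptide binding is read by fluorescence polarization.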
GLS inh = glutaminase GLS (human) inhibition; O94925; GLS enzymatic activity, qHTS titration; Potency, µM (top dose mostly 45.5 µM), inactives show at the highest dose activity change, negative = inhibition, usual class: inhibitors; 410,000 tested, 0.21% active
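Compounds were pin-transferred onto hKGA, after which L-glutamine (1 mM solution) and a detection mix of glutamate oxidase, HRP and Amplex Red were added. Initial and 30 min RT fluorescence reads were collected.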
Active calls of the source: *; [ ] = remark or other dose. Calls come from the whole dose curve; as a rule, active = well fitted curve in the direction sought with a large enough effect; inconclusive = small, poorly fitted or top-dose-only effect, or another doubt; inactive = no such curve, though single readings can be large; an effect the other way counts as inactive or inconclusive. Unless noted, % is set by controls: 0 for no effect and ±100 for the full control effect; potency is the fitted concentration of half-maximal effect.

Screening c1nc(NCCN2CCOCC2)c2cc(-c3ccoc3)ccc2n1 returned KAT2A inh -23%, Sfp PPTase inh 34% and VDR inhibitor 45µM*.
`Cc1ccc(O)c(N=Cc2sc3ccccc3c2Cl)c1` gave KAT2A inh -2%, Sfp PPTase inh inconclusive, TrxR1 substrate 10%[57.1 µM], rTrxR1 inhibitor -19%, VDR inhibitor -6% and GLS inh 11µM*.
Screening Cc1ccc(-c2cc(C(=O)N3CCN(c4ccccc4O)CC3)c3ccccc3n2)cc1 returned KAT2A inh -2%, TrxR1 substrate -3%, rTrxR1 inhibitor -3%, VDR inhibitor 8% and GLS inh 7.1µM*.
`CCOC(=O)C1CCN(c2c(NCc3ccc(C(=O)NC(C)CC)cc3)c(=O)c2=O)CC1` (configuration not stated) gave KAT2A inh -2%, Sfp PPTase inh 5%, TrxR1 substrate 4%[57.1 µM], rTrxR1 inhibitor 3%[57.1 µM], VDR inhibitor 26% and GLS inh 18%.
`CNc1oc(-c2ccccc2Cl)nc1P(=O)(c1ccccc1)c1ccccc1` gave KAT2A inh -4%, Sfp PPTase inh inconclusive, TrxR1 substrate 19%, rTrxR1 inhibitor 8%[57.1 µM], VDR inhibitor -18% and GLS inh -26%.
For CC1(C)CC(=O)/C(=C(\O)Cc2ccccc2)C(=NCCCCCC(=O)O)C1 the results were KAT2A inh inconclusive, Sfp PPTase inh 2%, TrxR1 substrate 6%[57.1 µM], rTrxR1 inhibitor 28%[57.1 µM], VDR inhibitor inconclusive and GLS inh -8%.
Screening O=C(CNC(=O)c1ccccc1)OCC(=O)c1cccs1 returned KAT2A inh -5%, Sfp PPTase inh 23%, TrxR1 substrate 4%, rTrxR1 inhibitor 23%, VDR inhibitor 1% and GLS inh -3%.
Screening COc1ccc2c(c1)C1=NN(/C(C)=C/C(C)=O)C(c3ccc(F)cc3)C1CC2 (configuration not stated) returned KAT2A inh 3%, Sfp PPTase inh -8%, TrxR1 substrate -9%, rTrxR1 inhibitor -12%, VDR inhibitor inconclusive and GLS inh 12%.
O=C1OC(c2cccs2)=N/C1=C\c1ccc(-c2cccc(Cl)c2)o1 was read as KAT2A inh inconclusive, Sfp PPTase inh 79µM*, TrxR1 substrate -8%, rTrxR1 inhibitor -18%, VDR inhibitor -25% and GLS inh 2%.
Cc1ccccc1Nc1nc(-c2sc(NC(=O)c3ccccc3)nc2C)cs1 was read as KAT2A inh -7% and Sfp PPTase inh 25µM*.
Screening O=C(CCl)Nc1cccc(S(=O)(=O)NC2=NCCC2)c1 returned KAT2A inh 2%, Sfp PPTase inh 21%, TrxR1 substrate 4%, rTrxR1 inhibitor 28µM*, VDR inhibitor 2% and GLS inh -3%.
Screening O=C(O)c1ccc2cccnc2c1O returned KAT2A inh -1%, Sfp PPTase inh 20µM*, TrxR1 substrate -1%, rTrxR1 inhibitor 2%, VDR inhibitor 15% and GLS inh -6%.
Screening O=C(NC(=S)Nc1ccc(O)cc1)c1cncc(Br)c1 returned TrxR1 substrate 2%, rTrxR1 inhibitor inconclusive, VDR inhibitor -5% and GLS inh 18%.
Screening CCN(CC)c1ccc(NC2=C(Cl)C(=O)c3ccccc3C2=O)cc1 returned KAT2A inh -29%, Sfp PPTase inh inconclusive, TrxR1 substrate -11%, rTrxR1 inhibitor 2.5µM*, VDR inhibitor -26% and GLS inh 3%.
`CSc1nc2ccccc2n1CC(=O)Nc1cc(C(F)(F)F)ccc1N1CCOCC1` gave KAT2A inh -8%[0.501 µM], Sfp PPTase inh 4%, TrxR1 substrate -8%[11.4 µM], rTrxR1 inhibitor -13%[11.4 µM], VDR inhibitor 20% and GLS inh -1%.
Screening Cc1ccc(C)c(NC(=O)CCC(=O)N/N=C/c2ccc[nH]2)c1 returned KAT2A inh -2%, Sfp PPTase inh -17%, TrxR1 substrate 0%, rTrxR1 inhibitor inconclusive, VDR inhibitor 21% and GLS inh 12%.
